aSyn 5UTR act – Activators via SNCA 5'UTR binding, MLPCN | alpha-synuclein 5'UTR reporter, activators screen | activity score, % (tested at 7.5 µM), hits read low | 7.1% of 300,000 active | AID 1814; in the data active = activity score below about -60%
An asterisk follows results filed as active. The list is a sample of the results.

SMILES	aSyn 5UTR act
COc1ccc([C@@H]2[C@@H]3C(=O)N(C(C)(C)C)C(=O)[C@@H]3[C@]3(Cc4ccccc4)C(=O)N(c4cccc(C)c4)C(=O)N23)cc1	-63*
CN(C)S(=O)(=O)Oc1cccc(C(=O)Nc2ccc(Cl)c(Cl)c2)c1	-185*
c1c2c(cc3sc(N4CCOCC4)nc13)OCCO2	94
Nc1ccccc1N=Cc1ccc(-c2cccc(Cl)c2)o1	-145*
C=CCNC(=S)NNC(=O)COc1ccc2cc(Br)ccc2c1	-157*
Cn1nnnc1SCC(=O)Nc1nc2c(s1)CCCC2	-102*
Cc1ccc2oc(C(=O)Nc3nonc3C)c(C)c2c1	-106*
CCCC(=O)NC(c1cccs1)c1cc(Cl)c2cccnc2c1O (stereo unspecified)	99
COC(=O)c1ccccc1N/C=C/C(=O)c1ccc(Br)cc1	-132*
O=C(Cn1nnc2ccccc21)c1ccc(Br)cc1	-82*
CC1(C)Cc2c(sc3ncnc(NNC(=S)NCc4ccccc4)c23)CO1	87
CN(C)CCCN(C(=O)c1ccc2c(c1)CCCC2)c1nc2c(F)cccc2s1	-157*
COCCCC1CCN(C(=O)c2cc(COc3cc(C)ccc3C)on2)CC1	-180*
O=C(/C=C/N1CCOCC1)c1coc2ccccc12	-104*
Cc1cc(C)n(-c2nc3c(c(=O)[nH]c(=O)n3C)n2CC(O)COc2ccc(Cl)cc2Cl)n1 (stereo unspecified)	73
COc1ccc(OC)c(Nc2nc(-c3sc(NC(=O)c4ccccc4)nc3C)cs2)c1	-244*
Cc1cc(O)c(C2=Nc3ccccc3SC(c3ccc(Cl)cc3)C2)c(=O)o1 (stereo unspecified)	-261*
O=C(Nc1cc(Br)ccc1O)c1cc(-c2ccccc2)on1	-131*
O=C(CSc1ccccn1)c1ccc(F)cc1	-130*
O=C1C(c2ccccc2)=[N+]([O-])c2ccccc21	-94*
O=C(COc1ccc2c(c1)OCO2)Nc1ccccc1C(F)(F)F	-114*
Cc1cc(C(=O)N/N=C/c2ccccc2Br)no1	-68*
CC(C)C1CC(=O)NC(SCC(=O)Nc2ccc(Br)cc2)=C1C#N (stereo unspecified)	-74*
Cn1cc(Cl)c(-c2nc3ccccc3[nH]2)n1	-149*
N#Cc1ccc(C(=O)NC2=NCCS2)cc1	-141*
SMILES	aSyn 5UTR act
O=c1[nH]c(-c2ccccn2)cc2ccccc12	-118*
O=C(c1ccc(F)cc1)c1cnc(Nc2ccccc2)s1	-161*
COc1ccc(N=Cc2nc(-c3ccccc3)oc2OC(=O)c2ccccc2)cc1	-92*
COc1nc(-c2ccccc2)cc(-c2ccc3c(c2)OCO3)c1C#N	64
CSc1nsc(SCC(=O)Nc2ccc3c(c2)OCCO3)n1	-136*
O=C(Nc1ccccc1)N(C1=NCCCCS1)c1cccc2ccccc12	-85*
Cc1ccc(C(C)(C)NC(=O)C2CCC(=O)N(C3CCCCCC3)C2)cc1 (stereo unspecified)	-147*
CC1(C)CNc2cc(N)ccc2S1	-74*
COc1ccc(NC(=S)NC(=O)C2CCCCC2)cc1	-86*
COC(=O)C1CCN(C(=O)/C=C/c2ccc3c(c2)OCO3)CC1	-66*
Cc1ccc(NC(=O)O/N=C/c2ccc(N(C)C)cc2)cc1	-71*
COCCCn1c(C(=O)N2CC(C)OC(C)C2)cc2c(=O)n3cccc(C)c3nc21 (stereo unspecified)	-71*
Cc1ccc(C(=O)Nc2ccsc2C(=O)O)cc1	-141*
COc1ccc(C(=O)NCCOc2ccccc2Cl)c(OC)c1OC	-154*
CCOc1ccc2nc(S(N)(=O)=O)sc2c1	-176*
O=C(Cn1cnc2ccccc2c1=O)Nc1ccc2c(c1)OCO2	-120*
O=c1[nH]c(-c2ccccc2)nc2sc(-c3ccccc3)cc12	-235*
NNC(=O)c1cccc(COc2ccc3c(c2)CCC3)c1	71
O=C1C(C=Nc2ccccc2O)=C(O)c2ccccc21	-186*
CC(=O)c1cccc(NC(=S)NC(=O)c2ccccc2)c1	-141*
CC(C)(C)c1ccc(-c2csc(NC(=O)CN3C(=O)NC4(CCCCC4)C3=O)n2)cc1	-79*
Cc1ccccc1Cn1ccc(-c2ccc3c(c2)OCO3)n1	-130*
CCOc1ccc(NC(=S)Nc2cc(OC)c(Cl)cc2OC)cc1	-90*
COc1ccc(NC(=S)c2ccccc2)cc1	-148*
O=C(N/N=C\c1ccc(Cl)s1)c1cccs1	-67*
SMILES	aSyn 5UTR act
O=C(N/N=C1\CCc2ccccc21)c1ccc(O)cc1	-75*
Cc1ccc(NC(=O)Nc2ccc([N+](=O)[O-])cc2)nc1	-113*
CC1CCc2cccc3c2N1c1cc(C#N)c(C#N)cc1O3 (stereo unspecified)	71
Nc1nc(SCc2ccccc2)ns1	-89*
Cn1ccsc1=NC(=O)c1ccc(S(=O)(=O)C(F)F)cc1	-96*
C/C(=C\C(=O)c1ccccc1)Nc1ccc(O)cc1	-102*
CCc1ccc2nc(N(CCCN(C)C)C(=O)c3ccc(S(=O)(=O)N(C)C4CCCCC4)cc3)sc2c1	55
O=C(COc1ccccc1-c1ccccc1)N/N=C/c1cccc2ccccc12	75
Cc1ccc2c(c1)c1cccc3c1n2CCN3CCC(N)=O	-172*
Cc1cccc(NC(=O)CSc2nnc(-c3n[nH]c4ccccc34)o2)c1	-180*
CN(C)c1ccc(/C=N/n2ncc3ccccc32)cc1	-290*
C=CCSc1ncnc2c1oc1nc3c(cc12)COC(C)(C)C3	-141*
CN(C(=O)c1ccco1)c1nc(-c2ccccc2)cs1	-158*
COc1cccc(N2CCN(C(=O)c3ccc4nc(N5CCC(C)CC5)sc4c3)CC2)c1	-157*
O=c1c2ccc([N+](=O)[O-])cc2ncn1CCOc1ccccc1	-69*
Cc1cccc(NC(=O)NCc2ccc3c(c2)OCO3)c1	-67*
COc1ccc(CNC(=O)C2COc3ccccc3O2)c(OC)c1 (stereo unspecified)	-76*
C/C=C/C=C/C(=O)Nc1nccs1	-77*
CCOC(=O)C1(Cc2ccc(OC)cc2)CCN(C(=O)c2ccc3[nH]ccc3c2)CC1	-127*
CN(C)c1ccc(/C=N/NC(=O)c2ccccc2)cc1	-120*
CCc1ccc(O)c(-c2cc(C(=O)Nc3cccnc3)[nH]n2)c1	-162*
Cc1ccc(C(=O)c2cc([N+](=O)[O-])ccc2N2CCN(C)CC2)cc1	59
O=C(NCc1cccs1)Nc1ccc2c(c1)OCO2	-145*
COc1ccc2oc(C(=O)NC(C)(C)C)c(C)c2c1	-138*
CCOc1cc(/C=N/Nc2cccc(C(=O)O)c2)ccc1OC(=O)c1ccccc1	98
SMILES	aSyn 5UTR act
COc1cccc(NC(=O)CSc2nnc(-c3cccc(OC(C)C)c3)n2N)c1	-73*
CC(=O)c1sc(NCc2ccc(C)cc2)nc1C	-168*
O=C(Nc1nccs1)c1ccc(-c2ccc(F)cc2)o1	-260*
CC(C)c1nnc(NC(=O)COc2ccccc2[N+](=O)[O-])s1	-154*
CCOC(=O)c1sc(Nc2nc3c(OC)cccc3s2)cc1C	-196*
O=C(Nc1ccc2oc(-c3ccccc3F)nc2c1)c1ccccc1F	-188*
Cc1ccc(O)c(-c2cc(-c3cccc(Br)c3)n[nH]2)c1	-97*
Nc1ccccc1C(=O)NNC(=O)C(=O)/C=C(\O)c1ccccc1	-139*
NNC(=O)c1ccc(OCC2CC(c3ccc(Cl)cc3)=NO2)cc1 (stereo unspecified)	-74*
CCc1ccc(C(=O)NC(=S)Nc2ccc3c(c2)OCCO3)cc1	-128*
N/C(=N\OC(=O)COc1cc(Cl)c(Cl)cc1Cl)c1ccncc1	-174*

High-throughput results from PubChem BioAssay.
